According to PubChem BioAssay AID2284105 (EPA ToxCast):
Records with an inconclusive call do not appear. Activity calls are given as the source filed them. Rule for the calls: active = hit-call score of the fitted dose curve at least 0.9, where 1 is the maximum; inconclusive = response in the unintended direction; inactive = score below 0.9.

Each molecule was assayed against human Monoamine Oxidase A (MAO-A), MAOA (gene 4128) (UniProt P21397) (assay: ERF_FR_ENZ_hMAOA: Eurofins (ERF) Enzymatic LeadHunter Assay for human Monoamine Oxidase A (MAO-A)).
Sequence of human Monoamine Oxidase A (MAO-A), MAOA (gene 4128) (P21397 whole entry, looked up): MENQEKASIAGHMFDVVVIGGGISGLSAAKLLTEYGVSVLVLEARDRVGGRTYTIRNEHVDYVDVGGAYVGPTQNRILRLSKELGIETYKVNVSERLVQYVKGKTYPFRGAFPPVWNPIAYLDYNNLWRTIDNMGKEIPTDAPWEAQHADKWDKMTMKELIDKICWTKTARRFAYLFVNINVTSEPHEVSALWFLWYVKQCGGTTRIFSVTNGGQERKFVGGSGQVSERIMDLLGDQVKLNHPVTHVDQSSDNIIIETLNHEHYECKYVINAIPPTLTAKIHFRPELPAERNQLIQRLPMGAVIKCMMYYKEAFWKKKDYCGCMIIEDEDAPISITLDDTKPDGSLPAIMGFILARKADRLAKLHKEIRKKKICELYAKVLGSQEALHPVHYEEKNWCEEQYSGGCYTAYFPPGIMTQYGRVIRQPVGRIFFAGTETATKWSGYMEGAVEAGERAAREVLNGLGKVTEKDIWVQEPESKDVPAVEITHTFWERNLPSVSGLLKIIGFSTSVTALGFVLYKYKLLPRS
Description: ERF_FR_ENZ_hMAOA is a biochemical, single-readout assay that uses extracted gene-proteins in a cell-free assay. Measurements were taken 0.33 hour after chemical dosing in a 96-well plate. See Monoamine Oxidase A (MAO-A) Human Enzymatic Assay, Cerep.ERF_FR_ENZ_hMAOA is an assay component calculated from the ERF_FR_ENZ_hMAOA assay. It is designed to measure enzyme activity using a type of enzyme reporter as detected by fluorescence intensity with spectrophotometry technology.Data from the assay component ERF_FR_ENZ_hMAOA was analyzed at the assay endpoint, ERF_FR_ENZ_hMAOA, in the positive analysis fitting direction relative to DMSO as the negative control and baseline of activity. Using a type of enzyme reporter, loss-of-signal activity can be used to understand changes in enzymatic activity as they relate to gene MAOA. To generalize the intended target to other relatable targets, this assay endpoint is annotated to the […] intended target family, where the subfamily is monoamine oxidase.
Human cells are incubated for 45 minutes at room temprature with Kynuramine, diHCl at 350 uM as sunstrate. Test Sample Requirements: Minimum for 1) Screen: 60 ul of 10 mM stock -OR- 1 mg (pre-weighed) for 10 uM final testing. 2) Dose Response: 90 ul of 10 mM stock -OR- 1 mg (pre-weighed) for a top concentration at 10 uM.
`COc1cc(/C=C/C(=O)CC(=O)/C=C/c2ccc(O)c(OC)c2)ccc1O` was tested, and the outcome was “inactive”.
`COc1cc(CCC(=O)CC(=O)CCc2ccc(O)c(OC)c2)ccc1O` was tested, and the outcome was “inactive”.
